Screening data: PubChem BioAssay, National Center for Advancing Translational Sciences (NCATS)
Many of the other results were omitted from the sample, so hits are more common in it than they were.
HT1080 IDH1KD tx: HT-1080 IDH1 knockdown cell toxicity (counter line) | HT-1080 IDH1 knockdown viability, ATP luminescence, 48 h | Potency, µM (highest dose often 46.1 µM), most hits filed as cytotoxic | actives 2% (n = 360,000) | AID 686971
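Using the IDH1-knockdown HT-1080 line run in the same batch and compound series as the NT line, viability after 48 h at 37 °C was determined by CellTiter-Glo luminescence and expressed as % activity.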
ALOX12 inh: inhibitors of human 12S-lipoxygenase ALOX12; purified 12hLO, xylenol orange hydroperoxide absorbance; Potency, µM (series often up to 108 µM), actives largely listed as inhibitors; actives 1.1% (n = 580,000); AID 1671190
Target sequence (P18054 whole entry, looked up): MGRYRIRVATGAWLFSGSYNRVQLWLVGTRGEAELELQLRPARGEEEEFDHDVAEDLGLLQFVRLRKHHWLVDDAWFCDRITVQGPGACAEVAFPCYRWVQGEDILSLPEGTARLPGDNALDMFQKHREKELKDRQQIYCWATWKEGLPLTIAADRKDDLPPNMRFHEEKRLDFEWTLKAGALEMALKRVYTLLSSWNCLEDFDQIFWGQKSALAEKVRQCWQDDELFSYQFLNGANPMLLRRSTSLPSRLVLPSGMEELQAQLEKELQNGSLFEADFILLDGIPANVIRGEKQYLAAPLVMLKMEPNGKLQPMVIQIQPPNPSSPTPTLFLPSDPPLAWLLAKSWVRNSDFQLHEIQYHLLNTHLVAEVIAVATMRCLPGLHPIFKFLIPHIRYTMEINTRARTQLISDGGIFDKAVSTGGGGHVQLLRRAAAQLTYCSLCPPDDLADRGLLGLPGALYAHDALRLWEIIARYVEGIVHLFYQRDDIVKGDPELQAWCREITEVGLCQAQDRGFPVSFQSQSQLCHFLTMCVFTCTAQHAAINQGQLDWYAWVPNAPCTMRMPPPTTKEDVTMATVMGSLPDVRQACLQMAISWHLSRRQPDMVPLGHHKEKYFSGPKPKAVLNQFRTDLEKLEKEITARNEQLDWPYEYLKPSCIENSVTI
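Hydroperoxide product was detected by ferrous iron/xylenol orange as the 573 to 405 nm absorbance ratio. Arachidonic acid at 40 uM (final) was turned over for 30 min at room temperature by 150 nM human 12hLO, pH 7.0 Hepes buffer, after 15 min compound preincubation.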
IL-1B inflam inh: inhibitors of inflammasome signaling (IL-1 beta secretion) | actives 4.7% (n = 360,000) | activity change, % at 57.5 µM | THP-1 LPS/ATP IL-1B secretion, AlphaLISA, 16 h; stronger effect = lower value; in the data active = activity change below about -50%; inconclusive = mostly about -30% to -49%
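THP-1 cells pretreated 1 hr with compounds (up to 57.5 uM final), then stimulated with LPS (250 ng/mL final) plus ATP (1.25 mM final); secreted IL-1B measured by AlphaLISA after 16 hr, decreased signal indicating inhibition.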
TDP1 cell noCPT: qHTS for Inhibitors of human tyrosyl-DNA phosphodiesterase 1 (TDP1): qHTS in cells in absence of CPT | actives 15% (n = 420,000) | AID 686978, 2013 | Potency, µM (highest dose often 46.2 µM), hits mostly inhibitors | DT40 Tdp1-/- hTDP1 cells, no CPT, ATP luminescence, 48 h; note: nearly all actives have a fitted effect of over 55% in size
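Seeded 400 DT40-hTDP1 cells/well (vehicle DMSO, no 20 nM CPT); pinned compounds; ≥48 hr at 37 °C; CellTiter-Glo luminescence as viability measure.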
TDP1 cell CPT: DT40-hTDP1 cell growth loss with CPT; AID 686979; Potency, µM (top dose mostly 46.2 µM), actives largely listed as inhibitors; actives 12% (n = 420,000); chicken DT40 Tdp1-/-;hTDP1 cells + 20 nM CPT, ATP luminescence, 48 h; note: nearly all actives have a fitted effect of over 55% in size
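Cell growth measured by CellTiter-Glo luminescence after a minimum 48 h, 37 C compound exposure with 20 nM CPT in Tdp1-knockout DT40 cells stably expressing hTDP1, seeded 400/well; qHTS titration format.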
HT1080NT lethal: kills 2HG-producing HT-1080-NT fibrosarcoma cells; AID 686970; Potency, µM (series often up to 46.1 µM), actives largely listed as cytotoxic; actives 1.6% (n = 360,000); HT-1080-NT fibrosarcoma viability, CellTiter-Glo ATP luminescence, 48 h;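 note: NT is the 2HG producing partner of a matched IDH1 knockdown line; nearly all actives have a fitted effect of over 55% in size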
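Compounds were tested in concentration-response format on HT-1080-NT cells for 48 hours at 37 degrees C. Cell viability came from CellTiter-Glo luminescence; curves were classified by r2, response magnitude and activity.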
A number is an active result; i = inactive; ? = inconclusive; nt = not tested or not shown; [ ] = another dose, or the depositor's remark. Unless noted, calls come from the whole dose curve; as a rule, active = well fitted curve in the direction sought with a large enough effect; inconclusive = small, poorly fitted or top-dose-only effect, or another doubt; inactive = no such curve, though single readings can be large; an effect the other way counts as inactive or inconclusive.

SMILES	HT1080 IDH1KD tx	ALOX12 inh	IL-1B inflam inh	TDP1 cell noCPT	TDP1 cell CPT	HT1080NT lethal
CCOC(=O)[C@]12CCC=C1N(Cc1ccc(Cl)cc1Cl)C(=O)[C@H](CC(=O)NCCc1ccccc1OC)C2	?	i	?	?	?	?
O=C(c1cn2c3c(cccc3c1=O)CC2)N1CCN(c2cccc(C(F)(F)F)c2)CC1	nt	i	nt	nt	nt	nt
COc1ccc(CC(=O)NC2CCc3nnc(C)n3CC2)cc1 (configuration not stated)	nt	i	nt	nt	nt	nt
O=C1NC2(CCCC2)NN1c1ccccc1	nt	i	nt	nt	nt	nt
CCOc1ccc(C(=O)Nc2ccc(-n3nncc3-c3ccccc3)cc2)cc1OCC	nt	i	nt	14.6µM	18.4µM	nt
Cc1ccc(C)c(S(=O)(=O)c2nnn3c2nc(NC2CCCCC2)c2sccc23)c1	nt	i	nt	?	?	nt
Cc1nc(NCc2cnn(C)c2C)sc1-c1ccn(CC2COc3ccccc3O2)n1 (configuration not stated)	nt	i	nt	?	i[9.04 µM]	nt
Cc1[nH]c2ccccc2c1C(C#N)(C#N)C1C(=O)c2ccccc2C1=O	25.9µM	?	i	2.06µM	2.06µM	18.4µM
COc1ccc([C@@H]2[C@@H]3C(=O)N(C(C)(C)C)C(=O)[C@@H]3[C@]3(Cc4ccccc4)C(=O)N(c4ccc(OC)cc4)C(=O)N23)cc1	i	i	i	i	i	i
Cc1ccc(CN2C(=O)C(CC(C)C)Nc3ncnc(N4CCN(c5ccccn5)CC4)c32)cc1 (configuration not stated)	?	i	-56	18µM	?	?
Cc1[nH]n2c(=O)cc(C(C)(C)C)nc2c1-c1ccccc1	?	i	i	5.2µM	4.6µM	i
N#CC(C#N)=C1c2cc(S(N)(=O)=O)ccc2-c2ccc(S(N)(=O)=O)cc21	i	i	i	21µM	16µM	i
COc1cc(/C=C/c2nc3ccccc3c(=O)[nH]2)ccc1O	?	?	?	16µM	?	i
OC(CN1CCN(C/C=C/c2ccccc2)CC1)c1cccc(F)c1 (configuration not stated)	nt	i	nt	nt	nt	nt
COc1cc(OC)c(NS(=O)(=O)c2ccc(Cl)c(C(=O)OC(C)C(=O)N3CCCC3)c2)cc1Cl (configuration not stated)	?	i	i	20.6µM	18.4µM	i
COc1ccc(N2C(=O)C(CN3CCN(C)CC3)C2c2ccccc2)cc1 (configuration not stated)	i	i	i	i	i	i
Cn1ncc2c(Nc3ccccc3Cl)nc(Cl)nc21	i	i	i	i	i	i
O=C1Nc2ccccc2C(=O)N(c2ccc3c(c2)OCCO3)C1C(=O)NC1CC1 (configuration not stated)	i	i	i	i	i	i
CCCc1noc(-c2cccn3c(CNC(=O)CCC4CCCC4)nnc23)n1	nt	i	nt	nt	nt	nt
CCOC(=O)C1CCCN(C(=O)c2ccc3nc(-c4cccc(OC)c4)oc3c2)C1 (configuration not stated)	6.51µM	i	i	2.91µM	3.26µM	?
Cn1cccc1-c1cc(C(=O)N/N=C/c2ccccc2Cl)[nH]n1	i	i	?	i	i	i
CN(C)CCOc1ccc2c(c1)C(=O)C(=Cc1ncc([N+](=O)[O-])n1C)C2	6.51µM	?	-50.7	0.13µM	0.146µM	23.1µM
CC(=O)N1CCCC1C(=O)Nc1ccc(-c2nc3ccccc3o2)cc1 (configuration not stated)	nt	i	nt	nt	nt	nt
CCOc1ccccc1NC(=O)CCn1ccn2nc3c(c2c1=O)CCCC3	nt	i	nt	nt	nt	nt
CCNC(=S)Nc1ccc(S(=O)(=O)Nc2cc(C)nc(C)n2)cc1	i	?	i	i	i	i
SMILES	HT1080 IDH1KD tx	ALOX12 inh	IL-1B inflam inh	TDP1 cell noCPT	TDP1 cell CPT	HT1080NT lethal
COc1cc(C(=O)Nc2nc(C)cc(C)n2)cc(OC)c1OC	i	?	i	i	i	i
CCOc1ccccc1NC(=O)CSc1nc2ccccc2nc1N1CCOCC1	i	i	i	21µM	23µM	i
CN(C)S(=O)(=O)c1ccc(C(=O)Nc2nc(-c3cc4ccccc4o3)cs2)cc1	?	i	i	2.9µM	10µM	?
Cc1ccc(C)c(C(=O)C(C)Sc2nc3nn(-c4ccccc4)c(=O)c-3c3n2CCCCC3)c1 (configuration not stated)	i	i	i	20.6µM	?	i
Cc1cc(C)c(S(=O)(=O)N2CCCC(C(=O)NCCC3=CCCCC3)C2)c(C)c1 (configuration not stated)	i	i	i	21µM	?	i[9.24 µM]
Fc1cccc(-c2cc3nc4c(c(NCc5ccco5)n3n2)CCCC4)c1	i	i	-92.3	i	?	?
CCCCC1CCC(c2ccc(C(=O)O)cc2)CC1 (configuration not stated)	nt	i	nt	nt	nt	nt
O=C(OCc1ccc([N+](=O)[O-])cc1)c1ccc(OC(F)(F)F)cc1	nt	i	nt	nt	nt	nt
COc1ccccc1NC(=O)CSc1nc2nccnc2c(=O)n1CCc1c[nH]c2ccccc12	nt	i	nt	15µM	18µM	nt
O=C(CN1C(=O)S/C(=C\C=C\c2ccccc2)C1=O)Nc1cccc(O)c1	?	i	-109.8	?	?	?
CCN(CC)C(=O)C1CCCN(C(=O)c2ccc3nc(-c4cccc(OC)c4)oc3c2)C1 (configuration not stated)	i	i	i	11.6µM	23.1µM	i
CCN1C(=O)CCC2(C(=O)NCc3c(C)n[nH]c3C)CCCC=C12 (configuration not stated)	nt	i	nt	nt	nt	nt
COC(=O)c1ccc(CSc2nc3c([nH]c4ccccc43)c(=O)n2-c2ccc(Cl)cc2)o1	nt	i	nt	?	?	nt
N#Cc1c(-c2ccccc2)nc2n(-c3ccccc3)nc(C(=O)Nc3ccccc3)n2c1=O	i	i	i	7.3µM	?	i
Cc1noc(-c2cccc(OC3CN(S(=O)(=O)c4c(C)noc4C)C3)c2)n1	nt	i	nt	nt	nt	nt
O=C(c1ccc(F)cc1)N1CCc2c([nH]c3ccccc23)C1c1ccc(Cl)cc1 (configuration not stated)	nt	i	nt	?	?	nt
Nc1nc(Cl)c(C=O)c(N2CCCCC2)n1	?	i	-95	i	i	?
CCC(C)n1c(-c2cccs2)nc2nc3ccccc3nc21 (configuration not stated)	i	i	i	12µM	18µM	i
CN(C(=O)CSc1nncn2c1cc1occc12)c1ccccc1	nt	i	nt	25.9µM	?	nt
CCCn1c(C(CO)Nc2nc(-c3cccc(Br)c3)cs2)nc2ccccc21 (configuration not stated)	i	?	-57	?	?	?
Cc1ccc(N2CCN(C(=O)Nc3cccc([N+](=O)[O-])c3)CC2C)cc1 (configuration not stated)	i	i	-71	?	i	i
COc1ccc(CC(=O)Nc2ccc(S(=O)(=O)N(C)C3CCN(C)CC3)cc2)cc1	i	?	i	i	?	i[9.24 µM]
Nc1ccc2c(c1)ncn2CCCn1cnc2cc(N)ccc21	i	i	i	?	21µM	i
COc1ccc2cc3c(N)nn(C(=O)c4ccc(F)cc4Cl)c3nc2c1	nt	i	nt	8.2µM	9.2µM	nt
Cn1c(-c2ccccc2)cnc1NCc1cccc([N+](=O)[O-])c1	i	i	?	?	?	i
Cc1[nH]n(-c2ccccc2)c(=O)c1N=Nc1c(O)cc(S(=O)(=O)N(C)C)c2ccccc12	9.2µM	i	i	6.5µM	6.5µM	?
COc1ccc(CNC(=O)C(=O)c2cn(CC(=O)N3CCCC3)c3ccccc23)cc1	i	i	i	i	i	i
